The sample as a whole holds a higher share of hits than the screen did.
BL2 CD40 inh: inhibitors of CD40-induced NF-kB signaling, primary screen, BL2 cells, luciferase reporter, single point. CD40L-induced, 4 h. inhibition, % at 10 µM. actives 0.94% (n = 83,000). AID 1053188, 2014;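 active means mean inhibition of at least 50% with a set share of replicates also reaching that level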;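 further: 0% = neutral control wells and 100% = IKK inhibitor VII at 50 µM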
* = called active by the depositor; [ ] = dose if it differs, or a comment.

SMILES	BL2 CD40 inh
CC(=O)N1[C@@H]2CN(CC(F)(F)F)C[C@H]1C2c1ccc(Br)cc1 (some centres not stated)	0.2
Cc1nc2c(=O)n(C)c(=O)n(C)c2nc1Cl	105.3*
O=C(Nc1cc(F)ccc1F)N1CC(=O)N2[C@H](C1)[C@@H](c1ccc(C#CC3CCCC3)cc1)[C@@H]2CO	2.4
Nc1ncnc2nc(-c3ccc(N4CCOCC4)nc3)cc(-c3cccc(Br)c3)c12	-20.2[25 µM]
C[C@H](O)C#Cc1ccc([C@H]2[C@@H](CO)N3CCCCN(CC4CCOCC4)C[C@@H]23)cc1	6.7
Cc1cccc(-c2nc3cc(NC(=O)C4CCCO4)ccc3o2)c1 (configuration not stated)	54.1*
CC(/C=C1\SC(=O)N(CCCC(=O)O)C1=O)=C\c1ccccc1	47.5*
N#C[C@H]1[C@H](c2ccc(C#Cc3ccccc3F)cc2)[C@H](CO)N1C(=O)C1CCCC1	8.7
COc1ccc(NC(=O)N(C)C[C@H]2OCc3ccccc3-c3ccccc3C(=O)N([C@@H](C)CO)C[C@@H]2C)cc1	-13.4
COc1ccccc1OCC(=O)O	7.3
Cc1ccccc1NC(=O)c1ccc(Cl)c(NC(=O)C2CCCC2)c1	2.1
COc1ccc(C=C(C(C)=O)C(=O)c2ccccc2)cc1	2.9
C/C=C/c1ccc(C2[C@H]3CNC[C@@H]2N3S(=O)(=O)c2ccc(C)cc2)cc1 (some centres not stated)	-2.3
O=C(O)CCC(=O)Nc1ccc(Br)c(Cl)c1	36.3*
O=C(Nc1ccccc1F)N[C@@H]1CC[C@H](CCNC(=O)C2CCCC2)O[C@H]1CO	8.1
COc1ccc(C(=O)OCC(=O)Nc2ccc(OC)c(S(=O)(=O)N3CCCCC3)c2)cc1[N+](=O)[O-]	5.4
C/C=C/c1ccc2c(c1)[C@H]1[C@H](CCN1S(=O)(=O)c1ccc(C)cc1)[C@H](CO)N2	-17.5[25 µM]
CCCCC(=O)Nc1ncc([N+](=O)[O-])s1	-23.7
CCOc1ccc(-n2ccnc(SCC(=O)NCCc3ccccc3)c2=O)cc1	-2.8
O=C(c1cccnc1)N1C[C@@H]2[C@H](c3ccccc31)[C@@H](CO)N2C(=O)C1CCCCC1	-1.3
COc1cc(C(=O)NNC(=O)/C=C/c2ccccc2)cc(OC)c1OC	-8.8
CC(=O)Nc1cccc2c1O[C@@H](CN(C)S(C)(=O)=O)[C@H](C)CN(C)C2=O	1.7
COc1ccc(CNn2c(-c3cccc(C)c3)nc3ccccc3c2=O)cc1OC	-9.4
Cc1ccccc1N1CCN(S(=O)(=O)CC23CCC(C[C@@H]2NC(=O)[C@@H](N)CCS(C)(=O)=O)C3(C)C)CC1 (some centres not stated)	4.3[25 µM]
CCCC(=O)Nc1nc2ccc(OC)cc2s1	-59.2
SMILES	BL2 CD40 inh
C[C@@H]1CN([C@@H](C)CO)C(=O)CCCn2nncc2CO[C@H]1CN(C)C(=O)NC1CCCC1	4.1[25 µM]
C[C@H](CO)N1C[C@H](C)[C@@H](CN(C)S(=O)(=O)c2ccccc2)Oc2ccc(NC(=O)Nc3ccccc3)cc2C1=O	0.6
COC(=O)c1ccc(CSc2nnc(-c3ccccc3)n2C)o1	10.4
CN(C)/C=N/c1ncc(C(=O)c2ccc3ccccc3c2)s1	-44.8
Cc1ccc(S(=O)(=O)C=CS(=O)(=O)c2ccc(C)cc2)cc1	101.0*
CCCNC(=O)N1C[C@H](O)COC[C@H]2O[C@@H](CC(=O)OC)CC[C@@H]21	-9.1[25 µM]
NNC(=O)CCN1CCCCC1	6.0
CCc1nnc(NS(=O)(=O)c2ccc(Nc3ccc([N+](=O)[O-])c4nonc34)cc2)s1	16.1
COc1ccc(C[C@@H]2CCn3nncc3COC[C@@H](CC(C)C)NC2=O)cc1	0.1[25 µM]
CC(C)(C)[S@](=O)N1Cc2cc(C(=O)N[C@@H]3CCN(Cc4ccccc4)C3)nc(-c3cccc(-c4cncnc4)c3)c2[C@@H]1CCO	2.1
C[C@H]1CN([C@@H](C)CO)C(=O)c2cc(C#CCc3ccccc3)cnc2O[C@H]1CN(C)C(=O)C1CCOCC1	0.4[25 µM]
CC(=O)[C@H]1CCC2C3CC=C4C[C@@H](O)CC[C@]4(C)C3CC[C@@]21C (some centres not stated)	4.2
C[C@@H]1CN([C@H](C)CO)C(=O)c2c(c3ccccc3n2C)-c2ccccc2CO[C@H]1CN(C)C(=O)Nc1cccc(C(F)(F)F)c1	38.4[25 µM]
COc1cc(C=CC(=O)c2cc(OC)c(OC)c(OC)c2)cc(OC)c1OC	65.0*
Cc1ccccc1S(=O)(=O)N(C)C[C@H]1OCc2ccccc2-c2c(n(C)c3ccccc23)C(=O)N([C@@H](C)CO)C[C@H]1C	-12.5
Cn1cnc(S(=O)(=O)N2CC[C@@H]3[C@H]2c2cc(C#CC4CCCC4)ccc2N[C@@H]3CO)c1	9.4[25 µM]
N#C[C@H]1[C@@H](c2ccc(-c3cccc(F)c3)cc2)[C@@H](CO)N1C(=O)NC1CCCCC1	10.7
C[C@@H]1CN([C@H](C)CO)C(=O)c2c(c3ccccc3n2C)-c2ccccc2CO[C@@H]1CN(C)S(=O)(=O)c1ccccc1	7.9
Cc1cc(-c2nc3ccccc3o2)c2ccccc2n1	-28.9
COCC(C)n1c(C)cc(C(=O)COc2ccc(N(C)S(=O)(=O)c3ccc(NC(C)=O)cc3)cc2)c1C (configuration not stated)	-7.1
O=C1C=CC(=O)N1CCCCCCCCCCN1C(=O)C=CC1=O	110.0*
c1ccc2sc(-c3ccncc3)nc2c1	-64.3
CN1CCN(Cc2nc3ccccc3c(=O)n2Cc2nc(-c3ccc4ccccc4c3)cs2)CC1	59.8*
O=C(CN1CCN(Cc2ccccc2)C1=O)NCc1cccs1	-0.1
CN(C)c1ccc(NC(=O)c2ccc3c(c2)nnn3C)cc1	-57.8
SMILES	BL2 CD40 inh
CC1(C)C2CCC1(C)C(OCC[N+](C)(C)CC(=O)OC1CCCCC1)C2 (configuration not stated)	57.3*
CNC[C@H]1Oc2ccc(NS(C)(=O)=O)cc2C(=O)N(C)C[C@H]1C	13.4
CNC[C@H]1Oc2ccc(NC(C)=O)cc2CC(=O)N(C)C[C@@H]1C	6.6
O=C(NCc1ccccn1)C1CCCN(S(=O)(=O)c2ccccc2)C1 (configuration not stated)	25.8*
CC1(C)C(=O)N=C2c3ccccc3C(=O)C(=O)C21 (configuration not stated)	90.8*[25 µM]
NC(=O)CCN1CCCCC1	-5.3

Screening results from PubChem BioAssay.
